High-throughput results deposited in PubChem by The Scripps Research Institute Molecular Screening Center.
Compounds with a hit are over-represented: about 0.81% of the library has one in this group of screens.
COUP-TFII inh – NR2F2 (human) inhibition, primary screen | HEK293T NGFI-A luciferase reporter, luminescence | actives 0.7% (n = 370,000) | inhibition, % at 8.6 µM;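 active means inhibition above a per-plate cutoff, mean inhibition of test wells between control levels plus 3 SD, cut at about 38% in these data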;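 further: cells cotransfected with COUP-TFII expression vector driving the NGFI-A reporter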
SRC1 inh – inhibitors of human steroid receptor coactivator 1 (SRC1). Q15788. HEK293 GAL4-SRC1 luciferase reporter, luminescence. inhibition, % at 3.6 µM. actives 0.12% (n = 360,000);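 active means inhibition above the campaign mean plus 3 SD, with each screening campaign given its own cutoff, cut at about 60% in these data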
SRC2 inh – inhibits human steroid receptor coactivator 2; Q15596; HEK293 GAL4-SRC2 luciferase reporter, luminescence; inhibition, % at 9 µM; actives 0.17% (n = 370,000); AID 651957;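 active means inhibition above the mean inhibition of all tested compounds plus 3 SD, set per campaign, cut at about 52% in these data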
LRH-1 inv ag – suppresses constitutive activity of human LRH-1; O00482; HEK293T StAR-luciferase reporter, LRH-1 transfected, 24 h; inhibition, % at 3.6 µM; actives 0.13% (n = 360,000);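 active means inhibition above the mean inhibition of all tested compounds plus 3 SD, cut at about 73% in these data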
Target sequence (O00482 whole entry, looked up): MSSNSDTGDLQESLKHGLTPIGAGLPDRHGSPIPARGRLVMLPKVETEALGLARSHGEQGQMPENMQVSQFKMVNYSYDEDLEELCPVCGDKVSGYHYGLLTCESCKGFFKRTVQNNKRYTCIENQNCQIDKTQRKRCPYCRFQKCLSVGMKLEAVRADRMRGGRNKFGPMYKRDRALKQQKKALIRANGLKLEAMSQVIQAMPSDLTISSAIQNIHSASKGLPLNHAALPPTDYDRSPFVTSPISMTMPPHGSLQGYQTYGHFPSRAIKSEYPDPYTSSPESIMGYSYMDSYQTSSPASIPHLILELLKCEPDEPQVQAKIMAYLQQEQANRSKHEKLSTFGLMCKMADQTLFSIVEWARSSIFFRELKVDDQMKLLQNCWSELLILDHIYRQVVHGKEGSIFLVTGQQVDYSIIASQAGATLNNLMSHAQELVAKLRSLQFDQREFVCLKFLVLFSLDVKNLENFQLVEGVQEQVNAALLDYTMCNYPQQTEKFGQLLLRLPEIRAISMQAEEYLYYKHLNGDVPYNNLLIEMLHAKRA
SRC3 inh – human NCOA3 inhibition; actives 0.17% (n = 360,000); Q9Y6Q9; HEK293 GAL4-SRC3 luciferase reporter, luminescence; AID 588352; inhibition, % at 3.6 µM;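 active means inhibition above a per-campaign cutoff, the mean of all compounds plus 3 SD, cut at about 60% in these data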;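 further: higher means less SRC3-driven luciferase light from the GAL4 reporter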
Gal4-VP16 ctr – VP16 inhibition counter-screen for COUP-TFII | actives 25% (n = 2,500) | HEK293 Gal4-VP16 luciferase reporter, luminescence | shares compounds with COUP-TFII inh | inhibition, % at 8.5 µM; in the data active means inhibition above about 13%
COUP-TFII conf – COUP-TFII (NR2F2) inhibition, confirmation assay; shares compounds with COUP-TFII inh; HEK293 NGFI-A luciferase reporter, luminescence; inhibition, % at 8.5 µM; actives 45% (n = 2,500); AID 687008;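 active means mean inhibition over three repeats above a set limit taken from the earlier primary screen, cut at about 38% in these data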
Each line names hits and unclear results; the compound was inactive in the other large screens (follow-up assays come after a bar, where shown); ! = a repeat was not active.

COc1cccc(/C=C2\CC3(OC(=O)C4CCCC4)CCCN2C3)c1 (centres undefined)	none (no result: SRC1 inh, LRH-1 inv ag, SRC3 inh)
S=C(Nc1ccccc1)Nc1ccccn1	none
O=Cc1nc(Nc2cc(F)cc(F)c2)nc(NC2CCCC2)n1	none (no result: SRC1 inh, SRC2 inh, LRH-1 inv ag, SRC3 inh)
O=C(Nc1nc(-c2ccc(S(=O)(=O)N3CCOCC3)cc2)cs1)c1ccccc1	COUP-TFII inh 68 | Gal4-VP16 ctr 18! | COUP-TFII conf 38
CN(C)S(=O)(=O)Oc1cccc(C(=O)Nc2ccccc2Cl)c1	none
Cc1cc(C(=O)COC(=O)C2=COCCO2)c(C)n1-c1ccccc1	COUP-TFII inh 65 | Gal4-VP16 ctr 16 | COUP-TFII conf 74
Cc1ccc2c(c1)C1CS(=O)(=O)N(CC(C)C)CN1C2 (centres undefined)	none (no result: SRC1 inh, LRH-1 inv ag, SRC3 inh)
Cc1c(/C(O)=C2/C(=O)C(=O)N(CCN3CCOCC3)C2c2ccco2)cnn1-c1ccccc1 (centres undefined)	COUP-TFII inh 60.0 | Gal4-VP16 ctr inactive | COUP-TFII conf 45.8
FC(F)(F)c1cc(C(F)(F)F)c2ccc(N3CCN(c4ccc(Cl)cc4)CC3)nc2n1	none
Cc1nccc(-c2ccc(-n3cnc4ccccc43)cc2)n1	none
O=c1c2ccccc2cnn1-c1nc2ccccc2[nH]1	COUP-TFII inh 96, SRC1 inh 70, SRC2 inh 83, SRC3 inh 65 | Gal4-VP16 ctr 53 | COUP-TFII conf 70
CC(C)(C)c1ccc(-c2cc(N)n[nH]2)cc1	SRC2 inh 55
CC(C)(C)c1ccc(/C=C(\c2nc3ccccc3[nH]2)S(=O)(=O)c2ccccc2)cc1	none (no result: COUP-TFII inh, SRC2 inh)
O=C(N/N=C/c1ccc([N+](=O)[O-])s1)c1ccncc1	none (no result: COUP-TFII inh, SRC2 inh)
COc1cccc(OC(C)CCN2CCC(C(O)(c3ccccc3)c3ccccc3)CC2)c1 (centres undefined)	none (no result: SRC1 inh, LRH-1 inv ag, SRC3 inh)
CCn1c(SCC(=O)Nc2nc(-c3ccc(C)cc3)cs2)nnc1-c1ccccc1	none
O=C(N1CCC(C(O)(c2ccccc2)c2ccccc2)CC1)n1ncc(C(O)(c2ccccc2)c2ccccc2)n1	COUP-TFII inh 44 (no result: SRC1 inh, SRC2 inh, LRH-1 inv ag, SRC3 inh) | Gal4-VP16 ctr inactive | COUP-TFII conf inactive
CN1c2ccccc2C(C)(C)[C@]12C=Cc1cc(O)ccc1O2	COUP-TFII inh 43 | Gal4-VP16 ctr inactive | COUP-TFII conf inactive
CC(COc1ccc(C#N)cc1F)CN1CCC(C(O)(c2ccccc2)c2ccccc2)CC1 (centres undefined)	none (no result: SRC1 inh, LRH-1 inv ag, SRC3 inh)
Cn1c(=O)cc(OCCCC(=O)Nc2cc(Br)ccn2)c2ccccc21	none (no result: SRC1 inh, SRC2 inh, LRH-1 inv ag, SRC3 inh)
CCN(CC)S(=O)(=O)c1cc(NC(=O)C2CC(=O)N(Cc3ccccc3)C2)ccc1Cl (centres undefined)	COUP-TFII inh 53.1 | Gal4-VP16 ctr inactive | COUP-TFII conf inactive
COc1ccc(CCNC(=O)C(=O)NCC2OCCN2S(=O)(=O)c2ccc(Cl)cc2)cc1OC (centres undefined)	COUP-TFII inh 42.4 | Gal4-VP16 ctr inactive | COUP-TFII conf inactive
O=C(CN1C(=O)CCSc2ccccc21)Nc1cccc(Cl)c1F	none (no result: SRC1 inh, LRH-1 inv ag, SRC3 inh)
CCN(CC(=O)Nc1ccc(NC(C)=O)cc1)C(=O)c1ccc(COc2ccccc2)o1	none
CCCCn1c(C)nc2cc(S(=O)(=O)N3CCOCC3)ccc21	none
COc1ccccc1N1CCN(Cc2cc(Br)c(O)c3ncccc23)CC1	COUP-TFII inh 47, LRH-1 inv ag 73 | Gal4-VP16 ctr inactive | COUP-TFII conf inactive
CC(Nc1ncnc2ccccc12)c1ccccc1 (centres undefined)	COUP-TFII inh 71 | Gal4-VP16 ctr inactive | COUP-TFII conf 61
O=C(c1cc2ccccc2o1)N1CCN(C/C=C/c2ccccc2)CC1	COUP-TFII inh 38 | Gal4-VP16 ctr inactive | COUP-TFII conf inactive
NC(=O)c1ccsc1NC(=O)c1ccc(S(=O)(=O)N2CCCc3ccccc32)cc1	COUP-TFII inh 38 | Gal4-VP16 ctr inactive | COUP-TFII conf inactive
CC(=O)/C(N=Nc1ccc2c(c1)OCO2)=C(\C)O	none
